{
  "source": "the supplement of paper PMC9446081",
  "note": "In all, about 39,000 compounds went through this assay and about 220 (0.56%) showed activity. The entries come from a sample that favours actives as a whole. A number with no mark means an inactive call.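 Note: Wild-type cells incubated without shaking, value is the mean of two biological replicates.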",
  "data": [
    {"test_system": "Escherichia coli K-12 BW25113", "assay": "relative growth (OD600 normalised to plate interquartile mean) (fraction); higher = less growth inhibition, active = 0.2 or less", "conditions": "50 µM; LB; incubation time: overnight (16-24 h)", "values": [
      {"smiles": "C[C@@H]1CN([C@H](C)CO)C(=O)c2cc(NC(=O)Nc3ccc(F)cc3)ccc2O[C@@H](C)CCCCO[C@H]1CN(C)C(=O)C1CCCCC1", "relative growth": 1.01},
      {"smiles": "C[C@H]1CN([C@@H](C)CO)C(=O)c2cc(NS(=O)(=O)c3cn(C)cn3)ccc2O[C@H]1CN(C)Cc1ccc(C(=O)Nc2ccccc2N)cc1", "relative growth": 1.04},
      {"smiles": "C=CC1=C(C(=O)O)N2C(=O)[C@@H](NC(=O)/C(=N\\OCC(=O)O)c3csc(N)n3)[C@H]2SC1", "relative growth": "0.0479 (active)"},
      {"smiles": "CON=C(C(=O)NC1C(=O)N2C(C(=O)[O-])=C(COC(N)=O)CSC12)c1ccco1.[Na+]", "note": "(stereo not drawn)", "relative growth": "0.0464 (active)"},
      {"smiles": "CCOc1ccc2c(c1)-c1c(ssc1=S)C(C)(C)N2C", "relative growth": 0.993},
      {"smiles": "C[C@H]1CCCCO[C@H](CN(C)C(=O)Nc2ccc(F)cc2)[C@@H](C)CN([C@@H](C)CO)C(=O)c2cc(NS(=O)(=O)c3ccc(Cl)cc3)ccc2O1", "relative growth": 0.987},
      {"smiles": "Cc1noc(C)c1S(=O)(=O)N(C)C[C@H]1Oc2c(NS(=O)(=O)c3cn(C)cn3)cccc2C(=O)N([C@H](C)CO)C[C@@H]1C", "relative growth": 0.992},
      {"smiles": "CC(Cc1cccc(C(F)(F)F)c1)NCCOC(=O)c1ccccc1.Cl", "note": "(stereo not drawn)", "relative growth": 0.815},
      {"smiles": "N[C@@H]1CC[C@@H](c2ccc(Cl)c(Cl)c2)c2ccccc21", "relative growth": "0.0794 (active)"},
      {"smiles": "CC1(C)SC2C(NC(=O)C(NC(=O)N3CCNC3=O)c3ccccc3)C(=O)N2C1C(=O)[O-].[Na+]", "note": "(stereo not drawn)", "relative growth": 0.263},
      {"smiles": "C[C@H]1CN([C@@H](C)CO)C(=O)Cc2cc(NC(=O)CCN3CCOCC3)ccc2O[C@@H]1CN(C)Cc1ccccc1", "relative growth": 1.01},
      {"smiles": "C[C@@H]1CN([C@H](C)CO)C(=O)c2cc(NS(=O)(=O)c3ccc(F)cc3)ccc2O[C@@H](C)CCCCO[C@@H]1CN(C)C(=O)C1CCCCC1", "relative growth": 0.993},
      {"smiles": "Cc1noc(C)c1S(=O)(=O)Nc1ccc2c(c1)C(=O)N([C@@H](C)CO)C[C@H](C)[C@H](CN(C)CC1CC1)O2", "relative growth": 0.999},
      {"smiles": "COc1ccc(S(=O)(=O)N(C)C[C@@H]2OCCCC[C@H](C)Oc3ccc(NC(=O)Nc4cccc5ccccc45)cc3C(=O)N([C@H](C)CO)C[C@H]2C)cc1", "relative growth": 0.966},
      {"smiles": "COc1ccc2cc1Oc1ccc(cc1)CC1c3c(cc4c(c3Oc3cc5c(cc3OC)CCN(C)C5C2)OCO4)CCN1C", "note": "(stereo not drawn)", "relative growth": 0.844},
      {"smiles": "CC1(C)SC2C(N3C(=O)C(c4ccccc4)NC3(C)C)C(=O)N2C1C(=O)[O-].[K+]", "note": "(stereo not drawn)", "relative growth": "0.0443 (active)"},
      {"smiles": "CCC1OC(=O)C(C)C(=O)C(C)C(OC2OC(C)CC(N(C)C)C2O)C(C)(OC)CC(C)C(=O)C(C)C2N(CCCCn3cnc(-c4cccnc4)c3)C(=O)OC12C", "note": "(stereo not drawn)", "relative growth": "0.0499 (active)"},
      {"smiles": "C[C@@H]1CN([C@@H](C)CO)C(=O)c2cc(NS(=O)(=O)c3cn(C)cn3)ccc2O[C@@H]1CN(C)Cc1ccncc1", "relative growth": 0.994},
      {"smiles": "C[C@H](CO)N1C[C@H](C)[C@@H](CN(C)Cc2ccc(C(=O)O)cc2)OCCCC[C@H](C)Oc2ccc(NC(=O)Nc3ccc4c(c3)OCO4)cc2C1=O", "relative growth": 0.95},
      {"smiles": "NC[C@H]1OB(O)c2c(OCCCO)cccc21", "relative growth": "0.04 (active)"},
      {"smiles": "CC1=C(C(=O)O)N2C(=O)[C@@H](NC(=O)[C@@H](N)c3ccccc3)[C@H]2SC1", "relative growth": 0.998},
      {"smiles": "Cc1noc(C)c1NC(=O)N(C)C[C@@H]1OCCCC[C@H](C)Oc2ccc(NC(=O)CCC(F)(F)F)cc2C(=O)N([C@H](C)CO)C[C@@H]1C", "relative growth": 0.979},
      {"smiles": "CC(C)NC(=O)N(C)C[C@@H]1Oc2c(NC(=O)C3CCOCC3)cccc2C(=O)N([C@@H](C)CO)C[C@H]1C", "relative growth": 0.977},
      {"smiles": "O=C1OC(=O)[C@H]2[C@@H]1[C@H]1CC[C@H]2O1", "relative growth": "0.16 (active)"},
      {"smiles": "C[C@@H]1CN([C@H](C)CO)C(=O)Cc2cc(NC(=O)Nc3ccc4c(c3)OCO4)ccc2O[C@@H]1CN(C)Cc1ccc(C(F)(F)F)cc1", "relative growth": 1.02},
      {"smiles": "CC1C(NC(=O)C(=NOC(C)(C)C(=O)O)c2csc(N)n2)C(=O)N1S(=O)(=O)O", "note": "(stereo not drawn)", "relative growth": "0.0499 (active)"},
      {"smiles": "Cl.O=C(O)c1cn(-c2ccc(F)cc2)c2cc(N3CCNCC3)c(F)cc2c1=O", "relative growth": "0.0456 (active)"},
      {"smiles": "CS(=O)(=O)N(CCC#N)Cc1ccco1", "relative growth": 1},
      {"smiles": "Nc1ncn([C@@H]2O[C@H](CO)[C@@H](O)[C@H]2O)c(=O)n1", "relative growth": 0.458},
      {"smiles": "C[N+](C)(CCOc1ccccc1)Cc1ccccc1.O=C(O)c1cc2ccccc2c(Br)c1O", "relative growth": 0.944},
      {"smiles": "C[C@H](CO)N1C[C@H](C)[C@@H](CN(C)C(=O)NC2CCCCC2)Oc2ccc(NC(=O)Nc3cccc4ccccc34)cc2C1=O", "relative growth": 1.04},
      {"smiles": "C[C@@H]1CCCCO[C@H](CN(C)C(=O)c2ccccc2)[C@@H](C)CN([C@@H](C)CO)C(=O)c2cc(NS(=O)(=O)c3ccccc3)ccc2O1", "relative growth": 0.956},
      {"smiles": "COc1ccc(S(=O)(=O)Nc2ccc3c(c2)C(=O)N([C@H](C)CO)C[C@H](C)[C@H](CN(C)C(=O)Nc2ccccc2)OCCCC[C@@H](C)O3)cc1", "relative growth": 0.996},
      {"smiles": "O=C(Cn1cnnn1)NC1C(=O)N2C(C(=O)O)=C(CSc3nncs3)CSC12", "note": "(stereo not drawn)", "relative growth": "0.0457 (active)"},
      {"smiles": "C=C1c2cccc(O)c2C(=O)C2=C(O)C3(O)C(=O)C(C(N)=O)=C(O)C(N(C)C)C3C(O)C12.Cl", "note": "(stereo not drawn)", "relative growth": "0.0546 (active)"},
      {"smiles": "C[C@@H]1CCCCO[C@@H](CN(C)C(=O)CCC(F)(F)F)[C@H](C)CN([C@H](C)CO)C(=O)c2cc(NS(=O)(=O)c3ccccc3)ccc2O1", "relative growth": 0.994},
      {"smiles": "C[C@H]1CN([C@@H](C)CO)S(=O)(=O)c2ccc(-c3cncnc3)cc2O[C@@H]1CN(C)C(=O)NC1CCCC1", "relative growth": 1},
      {"smiles": "CN1C=C(C(=O)OCCS(C)(=O)=O)C(C(=O)OCCS(C)(=O)=O)=CC(c2ccc(CO)cc2)=C[C@@H]1C1CC1", "relative growth": 1.02},
      {"smiles": "Cc1cn([C@@H]2C[C@@H](O)[C@H](CO)O2)c(=O)[nH]c1=O", "relative growth": 0.991},
      {"smiles": "C[C@H]1CN([C@@H](C)CO)C(=O)Cc2cc(NC(=O)Nc3ccccc3)ccc2O[C@H]1CN(C)Cc1ccc(Oc2ccccc2)cc1", "relative growth": 1.01},
      {"smiles": "Cc1cccc(NC(=O)Nc2ccc3c(c2)C(=O)N(C)[C@@H]2CC[C@@H](CC(=O)NCc4ccccc4Cl)O[C@@H]2CO3)c1", "relative growth": 0.998},
      {"smiles": "Oc1c(Cl)cc(Cl)cc1Sc1cc(Cl)cc(Cl)c1O", "relative growth": 0.202},
      {"smiles": "Cc1cn(C2CC(N=[N+]=[N-])C(CO)O2)c(=O)[nH]c1=O", "note": "(stereo not drawn)", "relative growth": "0.0449 (active)"},
      {"smiles": "O=C(O)c1cn(C2CC2)c2cc(N3CCC(O)(COc4ccc(N5C[C@H](CO)OC5=O)cc4F)CC3)c(F)cc2c1=O", "relative growth": "0.111 (active)"},
      {"smiles": "C[C@H]1CN([C@@H](C)CO)C(=O)c2cccc(NC(=O)Nc3ccccc3)c2O[C@@H]1CN(C)S(C)(=O)=O", "relative growth": 0.991},
      {"smiles": "CN(C)CCC=C1c2ccccc2COc2ccccc21.Cl", "relative growth": 1.03},
      {"smiles": "Cn1nnnc1SCC1=C(C(=O)[O-])N2C(=O)C(NC(=O)C(OC=O)c3ccccc3)C2SC1.[Na+]", "note": "(stereo not drawn)", "relative growth": 0.365},
      {"smiles": "Cc1noc(C)c1S(=O)(=O)Nc1ccc2c(c1)C(=O)N([C@@H](C)CO)C[C@@H](C)[C@@H](CN(C)S(=O)(=O)c1cccs1)O2", "relative growth": 1.01},
      {"smiles": "COc1ccc(S(=O)(=O)Nc2ccc3c(c2)C(=O)N([C@@H](C)CO)C[C@H](C)[C@@H](CN(C)S(=O)(=O)c2cn(C)cn2)OCCCC[C@H](C)O3)cc1", "relative growth": 0.994},
      {"smiles": "C=CC(=O)NCCc1ccncc1", "relative growth": 1.05},
      {"smiles": "COc1ccc(NC(=O)N(C)C[C@H]2Oc3c(NS(=O)(=O)c4c(C)noc4C)cccc3C(=O)N([C@H](C)CO)C[C@H]2C)cc1", "relative growth": 0.994},
      {"smiles": "[N-]=[N+]=Nc1ccccc1C[C@@]1(C(=O)NC[C@@H](O)CO)N=C(c2ccc(OCCCO)cc2)O[C@@H]1c1ccccc1", "relative growth": 1},
      {"smiles": "CC(C)(O/N=C(\\C(=O)N[C@@H]1C(=O)N2C(C(=O)O)=C(C[n+]3ccccc3)CS[C@H]12)c1csc(N)n1)C(=O)O", "relative growth": "0.0433 (active)"},
      {"smiles": "Cc1ccc(NC(=O)C[C@@H](N)C(=O)O)cc1", "relative growth": 1.01},
      {"smiles": "NCC[C@@H]1CC[C@H](NC(=O)C2CC2)[C@H](CO)O1", "relative growth": 0.995},
      {"smiles": "C[C@@H]1CN([C@@H](C)CO)C(=O)c2cccc(NC(=O)C3CCOCC3)c2O[C@@H]1CN(C)C(=O)Nc1ccc2c(c1)OCO2", "relative growth": 1.01},
      {"smiles": "CC1CN(c2c(F)c(F)c3c(=O)c(C(=O)O)cn(C4CC4)c3c2F)CC(C)N1", "note": "(stereo not drawn)", "relative growth": "0.0486 (active)"},
      {"smiles": "C=C1c2cccc(O)c2C(=O)[C@@H]2C(=O)[C@]3(O)C(=O)[C@@H](C(N)=O)C(=O)[C@@H](N(C)C)[C@@H]3[C@@H](O)[C@H]12", "relative growth": "0.0752 (active)"}
    ]}
  ]
}
